Source: PubChem (several laboratories)
ALR H2O2 inh – inhibitors of human sulfhydryl oxidase ALR | 290,000 compounds, 3.8% hits | purified ALR, DTT oxidation, H2O2 HRP-luminol luminescence | inhibition, % (test concentration not listed);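 active = mean replicate inhibition above about 79%, with every replicate also reaching it, limit read from the data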
Target sequence (P55789 whole entry, looked up): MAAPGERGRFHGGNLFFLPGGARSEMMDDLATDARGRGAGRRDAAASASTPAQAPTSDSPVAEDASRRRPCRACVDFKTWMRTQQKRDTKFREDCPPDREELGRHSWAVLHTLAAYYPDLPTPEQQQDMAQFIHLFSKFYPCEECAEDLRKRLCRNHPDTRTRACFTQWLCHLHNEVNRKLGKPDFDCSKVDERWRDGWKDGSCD
HIF act – HIF pathway transcriptional activation | U2OS HRE-luciferase reporter, luminescence; normalized: DMSO 0%, desferrioxamine 100% | activation, % at 7.5 µM (by protocol) | 300,000 compounds, 0.32% hits;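 active = mean activation of at least 10% of the iron chelator positive control signal, with at least half of replicates also reaching 10%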
Mot1-301 SUMO – inhibitors of SUMOylation pathway: yeast Mot1-301 growth rescue. S. cerevisiae Mot1-301 growth rescue, ATP luminescence, 38.5C; percent above DMSO median, 100 means doubled. growth rescue, % at 18.8 µM. 320,000 compounds, 1% hits. AID 2716;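 active = every valid replicate shows activation above 250% relative to neutral control wells; inactive = the rest, any valid replicate at or below 250%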;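 also: OY570 slx delta 5 strain wells were the positive control but not used for scaling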
M18AAP inhibitor – PfM18AAP enzyme inhibition. recombinant PfM18AAP, H-Glu-NHMec fluorogenic cleavage. inhibition, % at 7.35 µM. 290,000 compounds, 1.2% hits;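 active = inhibition above the campaign mean inhibition over all tested compounds plus 3 SD, cut at about 28% in these data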;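 also: 0% = plate median of test compound wells and 100% = 2 mM ZnCl2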
* = called active by the depositor; x = no result given. The list is not random: actives were taken first. Their share in the collection is about 5.3%.

SMILES | ALR H2O2 inh | HIF act | Mot1-301 SUMO | M18AAP inhibitor
CC1(C)Cc2c(sc3[nH]c(=S)n(Cc4ccco4)c(=O)c23)CO1 | 98* | x | 77 | 5
CN(C)/C=C/C(=C\C(=O)C(F)(F)F)Nc1ccc(C(F)(F)F)cc1 | -2 | 0 | x | 6
COc1cc(/C=C(/NC(=O)c2ccccc2)C(=O)N2CCOCC2)c([N+](=O)[O-])cc1OC | -31 | 0 | 2 | 17
COc1ccc(C)cc1NC(=O)c1nnn(Cc2cccc(C(F)(F)F)c2)c1N | -5 | 0 | 20 | -1
CCN(CCNC(=O)Cn1cc2c(n1)CCCC2)c1ccccc1 | 99* | 0 | -6 | 2
COc1cc(OC)cc(-c2nnc(SCc3ccc(C(=O)O)cc3)o2)c1 | -6 | -1 | -24 | -19
COc1cc2c(cc1NS(=O)(=O)N1CCCCC1)oc1ccccc12 | -3 | -1 | -3 | -1
CN1CCN(c2c(/C=N/O)c3ccccc3n2C)CC1 | 93* | 1 | -19 | -7
COc1ccc(SC[C@H](C)CN2CC[C@H](C(C)(C)C)CCC2=O)cc1 | 99* | x | 6 | x
CCN(CC)c1ccc2c(Cl)c(Br)c(=O)oc2c1 | 27 | 14* | 8 | -13
CCOc1cc(/C=C(/C#N)C(=O)Nc2ccc(O)cc2)cc(Br)c1O | 99* | 0 | x | -4
Cc1csc(NC(=O)CSc2nc3ccccc3c(=O)[nH]2)n1 | 99* | 0 | -15 | 4
C=CCn1sc(=N)c(C#N)c1N | 99* | 0 | 2 | 1
Cc1cc(C(=O)NC(CC(C)C)C(=O)O)cc(C)c1[N+](=O)[O-] (configuration not stated) | -1 | 0 | 198 | -8
CN(C)CCn1c2c(c(SCC(=O)Nc3ccc4c(c3)OCCO4)nc1=O)CCC2 | 97* | -3 | -5 | x
CC(NC(=O)CCCCCNC(=O)N1CCn2c1nc1ccccc12)c1ccccc1 (configuration not stated) | 92* | 0 | -7 | 13
CN(C)c1ccc(/C=C(\NC(=O)c2ccccc2)C(=O)NCCCn2ccnc2)cc1 | 99* | -1 | -3 | 7
CCC(=O)N1CC2(CC(c3cccc(NC(=O)CC(c4ccccc4)c4ccccc4)c3)=NO2)C[C@H]1C(N)=O (some centres not stated) | -3 | 0 | -9 | x
COc1ccc(S(=O)(=O)N2CC(C)N(C(=O)N(C)C)C2C(C)C)cc1 (configuration not stated) | -4 | 0 | 1 | -2
O=C1C(Cc2ccccc2)Nc2ncnc(N3CCc4ccccc4C3)c2N1Cc1ccc(Br)cc1 (configuration not stated) | 6 | 0 | 4 | x
COc1cc(/C=C(\C#N)C(=O)NCC2CCCO2)ccc1O (configuration not stated) | 99* | 0 | 4 | 0
Cn1c(=O)[nH]c(=O)c2c1nc(Br)n2C/C=N/Nc1ccccc1 | 100* | 0 | 234 | 4
CCN(CC)c1ccc2c(C)c(Cl)c(=O)oc2c1 | 62 | 1 | 873 | 2
Cc1ccc(NC(=O)CSCC(=O)NCc2ccco2)cc1 | 34 | 0 | -9 | x
c1ccc(-c2ncc(CSc3nncn3-c3ccccc3)s2)cc1 | x | 0 | 3 | 0
SMILES | ALR H2O2 inh | HIF act | Mot1-301 SUMO | M18AAP inhibitor
O=C(Nc1ccc(F)cc1F)N1CCC(c2nc3ccccc3o2)CC1 | -6 | 0 | 14 | 1
CCOC(=O)c1c(N)sn(-c2ccccc2C)c1=S | 97* | 0 | 10 | 20
CC1=C(C(=O)Nc2ccccc2)C(c2ccc(C)cc2)N=C(Nc2nc3ccccc3o2)N1 (configuration not stated) | -2 | -4 | -15 | -3
CCOc1ccc(NC2CCCCC2NS(=O)(=O)c2ccccc2)cc1 (configuration not stated) | 92* | -1 | 4 | 0
NC(=O)N1CCC2(CC1)NC(=O)N(c1ccccc1)N2 | -16 | 0 | 415 | 4
CC(C)c1cc(C(C)C)c(S(=O)(=O)N2CCNCC2)c(C(C)C)c1 | 9 | -1 | -19 | x
Cn1c(=O)c2cn(Cc3ccc(Cl)cc3)cc2n(C)c1=O | -4 | 0 | 82 | 0
Cc1ccccc1-n1c(=S)[nH]c2nc3c(cc2c1=O)CCCC3 | 98* | -1 | 20 | 0
O=C(CCCC(=O)c1ccc(O)cc1)c1ccc(O)cc1 | 2 | 5 | 56 | x
O=C(OCc1cccc(C(F)(F)F)c1)c1cc(S(=O)(=O)N2CCOCC2)ccc1F | -1 | 0 | 128 | x
C=CCN1C(=O)/C(=C\c2cccc(OC(=O)c3ccco3)c2)SC1=S | -4 | 0 | 4 | 9
C/C(=N\Nc1nc2ccccc2[nH]1)c1ccc(Cl)s1 | 99* | 1 | 44 | 0
Cn1c(-c2ccc3c(c2)OCO3)cnc1NCc1cccc(O)c1 | 88* | 1 | 329 | 1
O=C(NNS(=O)(=O)c1ccccc1F)c1ccccc1-n1cccc1 | 14 | 0 | 0 | 1
COC(=O)c1ccc(C(=O)OC)c(NC(=O)COC(=O)CC2CC3CCC2C3)c1 (configuration not stated) | -1 | -2 | -1 | -2
CNc1nnc(CSc2nc3ccccc3s2)s1 | 99* | 1 | x | 7
Cc1ccc(C2c3[nH]c4ccccc4c3C[C@H]3C(=O)N(c4ccccc4C(=O)N4CCC[C@H]4C(=O)O)C(=O)N23)cc1 (some centres not stated) | 98* | 0 | 605* | -7
O=C(CSC1=NCCN1)Nc1cccc(C(F)(F)F)c1 | 100* | 3 | 0 | 9
COC1CCN(Cc2c(C(=O)N3CCN(C4CCCCC4)CC3)nc3ccccn23)CC1 | 1 | 0 | 123 | -7
COc1ccc(/C=N\NC(=O)c2ccc(=O)[nH]n2)cc1O | 100* | 0 | 141 | 15
CC1(C)C(=O)Nc2ccccc2N1C(=O)COc1cc(Cl)ccc1Cl | 2 | x | 1 | x
CC(=O)n1cc(/C=N/NC(=O)c2ccc([N+](=O)[O-])cc2)c2ccccc21 | -6 | 0 | 12 | 4
COCCCNC(=O)c1ccc2c(=O)n(CC3CCCO3)c(=S)[nH]c2c1 (configuration not stated) | 87* | 0 | 3 | 4
C=CCNc1nc(Nc2ccc([N+](=O)[O-])cc2)nc(OCC)n1 | -1 | -15 | 282 | -9
CC1(C)CC2(CC(C)(C(=O)CSc3nc4ccccc4s3)OC2=O)C(=O)O1 (configuration not stated) | 91* | 0 | 6 | -7
SMILES | ALR H2O2 inh | HIF act | Mot1-301 SUMO | M18AAP inhibitor
CCOCC(=O)Nc1nc2ccc(C)cc2s1 | 97* | 1 | 8 | 5
O=C1COc2ccc(-c3csc(NCC4CCCO4)n3)cc2N1 (configuration not stated) | 87* | -3 | -1 | -5
CCOc1ccc(N(CC(=O)NCc2ccccc2C)S(C)(=O)=O)cc1 | -2 | -5 | -2 | 0
CCOc1ccc(OCC)c(NC(=O)C2CCN(S(=O)(=O)c3ccc4c(c3)CC(C)N4C(C)=O)CC2)c1 (configuration not stated) | -3 | 0 | 237 | 6
Oc1[nH]c2ccccc2c1C1=NCCCC1 | 98* | 0 | 284 | 3
O=c1[nH]c(/C=C\c2ccc(O)cc2)nc(O)c1[N+](=O)[O-] | 97* | 0 | 0 | 9
CN1C(=O)CS(=O)c2ccc(C(=O)NCCC3=CCCCC3)cc21 (configuration not stated) | x | 1 | 9 | 30*
NC(=S)N/N=C/c1coc2ccc(Cl)cc2c1=O | 4 | 1 | 324* | 24
